BAZ2B block: qHTS Assay for Inhibitors of BAZ2B; AlphaScreen BAZ2B-H3K14Ac peptide displacement; Bromodomain adjacent to zinc finger domain protein 2B (Homo sapiens), Q9UIF8; Potency, µM (highest dose often 114 µM), most hits filed as inhibitors; hit rate 4.4% among 360,000; note: nearly all actives have a fitted effect of over 60% in size
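Inhibition is scored as reduced AlphaScreen emission. The BAZ2B/b-H3(5-23)K14Ac complex (50 nM each) in PBS pH 7.4, 0.01% Tween-20 meets compound (up to 110 uM) for 30 min at RT before bead addition.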
G9a inh: qHTS Assay for Inhibitors of Histone Lysine Methyltransferase G9a; Histone-lysine N-methyltransferase EHMT2 (Homo sapiens), Q96KQ7; hit rate 8.8% among 350,000; Potency, µM (doses to about 102 µM), most hits filed as inhibitors; G9a H3K9 monomethylation, AlphaScreen, 2 h; note: nearly all actives have a fitted effect of over 75% in size
Target sequence (Q96KQ7 913-1193 limits assumed): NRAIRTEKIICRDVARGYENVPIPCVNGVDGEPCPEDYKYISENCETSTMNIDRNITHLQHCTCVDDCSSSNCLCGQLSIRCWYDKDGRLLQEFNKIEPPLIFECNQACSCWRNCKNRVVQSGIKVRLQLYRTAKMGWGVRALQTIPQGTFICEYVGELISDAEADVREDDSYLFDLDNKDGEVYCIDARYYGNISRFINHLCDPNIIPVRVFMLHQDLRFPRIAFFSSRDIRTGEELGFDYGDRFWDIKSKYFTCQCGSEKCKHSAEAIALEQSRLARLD
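Using a bead-based AlphaScreen, monomethylated H3K9 product from 2 h room-temperature reactions (G9a 20 nM, peptide 500 nM, SAM 20 uM) was detected with 0.5 ug/mL rabbit anti-H3K9me1 antibody.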
Sfp inh: qHTS Assay for Inhibitors of Bacillus subtilis Sfp phosphopantetheinyl transferase (PPTase); Biochemical Sfp PPTase activity, qHTS; Potency, µM, most hits filed as inhibitors; hit rate 3.5% among 310,000;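 note: the enzyme is Sfp with the accession as filed and its product quenches rhodamine fluorescence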
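With Hepes-Na pH 7.6 buffer containing 10 mM MgCl2, Sfp (15 nM) modified BHQ-2-YbbR (12.5 uM) using rhodamine-CoA (5 uM). Two reads 30 minutes apart at 525/598 nm yielded each well's rate.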
HP1b binding inh: HTS for Inhibitors of HP1-beta Chromodomain Interactions with Methylated Histone Tails | hit rate 0.56% among 390,000 | Potency, µM (series often up to 114 µM), actives largely listed as inhibitors | AID 540317, 2011 | AlphaScreen HP1-beta / biotin-H3K9me3 peptide binding; note: nearly all actives have a fitted effect of over 70% in size
Target sequence (P83916 whole entry, looked up): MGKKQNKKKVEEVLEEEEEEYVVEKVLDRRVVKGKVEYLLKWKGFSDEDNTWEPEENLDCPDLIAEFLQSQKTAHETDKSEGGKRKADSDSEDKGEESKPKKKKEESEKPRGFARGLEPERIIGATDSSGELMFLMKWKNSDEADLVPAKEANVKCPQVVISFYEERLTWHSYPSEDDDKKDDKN
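Compound inhibition of the preformed complex between 50 nM HP1-beta and 50 nM biotinylated H3K9me3 peptide was read by AlphaScreen. Buffer was PBS pH 7.4 with 0.01% Tween-20. Incubations ran 30 min at room temperature, with 10 ug/mL donor/acceptor beads.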
JMJD2A Tudor inh: qHTS Assay for Inhibitors of JMJD2A-Tudor Domain. AlphaScreen JMJD2A-Tudor / H3K4me3 peptide binding. Lysine-specific demethylase 4A (Homo sapiens), O75164. Potency, µM (doses to about 114 µM), usual class: inhibitors. hit rate 4.4% among 390,000; note: nearly all actives have a fitted effect of over 50% in size
Large screens that a line does not name were inactive. Rows were chosen to be rich in hits. Some 12% of all compounds tested hit in one or more screens of this group. Calls come from the whole dose curve; as a rule, active = well fitted curve in the direction sought with a large enough effect; inconclusive = small, poorly fitted or top-dose-only effect, or another doubt; inactive = no such curve, though single readings can be large; an effect the other way counts as inactive or inconclusive.

COc1ccccc1CNc1cc(-c2ccoc2)ncn1	Sfp inh 28.2µM (no result: BAZ2B block, HP1b binding inh, JMJD2A Tudor inh)
CC1=NOC(=O)/C1=C\c1ccc(-c2ccc(Br)cc2C(=O)O)o1	BAZ2B block inconclusive, Sfp inh inconclusive (no result: G9a inh)
COc1ccc(CNc2cc(C)nc3ccc(OC)cc23)cc1	G9a inh 35µM
CSc1ccccc1C(=O)NCCSc1ccc(C)cc1	none
O=C(Cc1cccs1)NC1C(=O)N2C(C(=O)[O-])=C(C[n+]3ccccc3)CSC12 (centres undefined)	Sfp inh inconclusive (no result: BAZ2B block, HP1b binding inh, JMJD2A Tudor inh)
CCOC(=O)c1cnn(-c2ncnc3c2cnn3C)c1N	none (no result: G9a inh)
COc1ccc(N2Cc3cccc(C(=O)Nc4cccc(F)c4)c3C2=O)cc1	JMJD2A Tudor inh 20µM (no result: BAZ2B block, Sfp inh)
CCOc1ccc(CCNC(=O)CCC(=O)Nc2ccc3nc(N4CCN(C)CC4)cc(C)c3c2)cc1OCC	none
COc1ccc(NS(=O)(=O)c2ccc(OCC(=O)N3CCOCC3)cc2)cc1	none
CCN1CCN(CC(O)COc2ccc(Cl)cc2)CC1 (centres undefined)	BAZ2B block inconclusive, JMJD2A Tudor inh inconclusive
CN1CCN(NC(=O)c2cn(-c3ccccc3)nc2-c2ccc(OC(F)F)cc2)CC1	G9a inh 79.4µM
COc1ccccc1N1CCN(C(=O)C2CCN(S(=O)(=O)c3ccc(F)cc3)CC2)CC1	none
CCN1CCOC(CC(=O)Nc2cccc([N+](=O)[O-])c2)C1=O (centres undefined)	G9a inh 7.9µM, Sfp inh inconclusive
Cc1cccc2cc(CN(CC3CCCO3)C(=S)NCc3ccco3)c(=O)[nH]c12 (centres undefined)	Sfp inh 50µM
COc1cc(C(=O)NC(=S)Nc2ccc(Cl)cn2)cc(OC)c1OC	JMJD2A Tudor inh 16µM
COCCN1CCn2c(nc3cc(NC(C)=O)ccc32)C1	G9a inh 35.5µM
Cc1ccc(NC(=O)COC(=O)CCc2ccccc2)c(Cl)c1	none
CCOC(=O)c1c(C)[nH]c(C)c1C(=O)COC(=O)c1ccc(OC)cc1	BAZ2B block inconclusive, G9a inh 39.8µM
O=C(CC(c1cccs1)N1Cc2ccccc2C1=O)Nc1ccc(F)cc1 (centres undefined)	none (no result: Sfp inh)
CC(C)CC(=O)Nc1ncc([N+](=O)[O-])s1	Sfp inh 35µM (no result: G9a inh)
Cc1ccc(-c2cc(C(=O)Nc3cccnc3)c3ccccc3n2)o1	G9a inh 8.9µM, Sfp inh inconclusive, HP1b binding inh inconclusive, JMJD2A Tudor inh 22µM
COc1cccc([C@@H]2Oc3ccc(OC)cc3C(=O)[C@H]2OC(=O)Nc2ccc(C)c(Br)c2)c1	none (no result: BAZ2B block, G9a inh, HP1b binding inh, JMJD2A Tudor inh)
Cc1ccc(/C=N/N=C2/NC(=O)C(CC(=O)N3CCOCC3)S2)cc1 (centres undefined)	BAZ2B block inconclusive, G9a inh 28µM, Sfp inh 40µM
CC12CCC(C(=O)NNc3ccc([N+](=O)[O-])cc3)(OC1=O)C2(C)C (centres undefined)	none
CCC1CCc2c(sc(NC(=O)c3ccco3)c2C(N)=O)C1 (centres undefined)	JMJD2A Tudor inh inconclusive
C=CCN1C(=O)CN=C1Nc1cccc(C)c1	BAZ2B block inconclusive, G9a inh 35µM
COCCn1cnc2c1c(=O)n(Cc1cc(C(C)=O)ccc1OC)c(=O)n2Cc1ccccc1	none
N/C(Cn1cncn1)=N\NC(=O)C(=O)Nc1ccc(Cl)cc1Cl	none
CCN1CCN(S(=O)(=O)c2ccc(S(=O)(=O)NC3CC3)cc2)CC1	G9a inh 50µM
COc1cc(/C=N/N=C2/NC(=O)C(CC(=O)O)S2)ccc1OCc1ccc(Cl)cc1 (centres undefined)	BAZ2B block inconclusive
CN1CCN(NS(=O)(=O)c2ccc(Cl)s2)CC1	G9a inh 1.58µM
O=C(CSc1nc2ccccc2c(=O)n1Cc1ccco1)c1ccc(F)cc1	Sfp inh 32µM
CC(C(=O)N(C)C1CCS(=O)(=O)C1)N1C(=O)/C(=C/c2ccc(F)cc2)SC1=S (centres undefined)	BAZ2B block inconclusive, G9a inh inconclusive, Sfp inh 50µM
O=C(NNC(=S)Nc1ccccc1)c1cc(-c2cccnc2)nc2ccccc12	G9a inh 16µM
COCCCNCCCCOc1cccc(Br)c1	BAZ2B block inconclusive, G9a inh 28.2µM, JMJD2A Tudor inh 2.51µM
O=C(CN1CCCCC1CO)c1ccc(OC(F)F)cc1 (centres undefined)	G9a inh 56.2µM
COc1ccc(C(=O)NC(C)c2nc3ccccc3n2C)cc1OC (centres undefined)	none
CN1CCC(OC(c2ccccc2)c2ccc(Cl)cc2)C1 (centres undefined)	none (no result: BAZ2B block, G9a inh, Sfp inh)
O=C(COC(=O)/C=C/c1cccc(Br)c1)NCCc1ccccc1	none (no result: Sfp inh)
CCOCCc1nn2c(=O)cc(CSCC(=O)Nc3ccccc3)nc2s1	none
COc1ccccc1/C=C/CN1CCC(Oc2ccc(C(=O)N3CCCCC3)cc2)CC1	BAZ2B block inconclusive, JMJD2A Tudor inh inconclusive (no result: G9a inh)
COc1ccc(-n2cc(CNCC3CCOCC3)c(-c3cccc(F)c3)n2)cc1	none
CC(=O)CNc1ccc(S(=O)(=O)N/N=C/c2ccccc2)cc1	G9a inh 6.31µM
CC(=O)Nc1sc2c(c1CN1CCN(c3ccc(F)cc3)CC1)CCCC2	BAZ2B block 50µM, G9a inh 45µM, JMJD2A Tudor inh inconclusive
CCN1CCN(C(=O)N2CCOCC2)CC1	none (no result: G9a inh)
O=C(c1ccco1)n1nc(-c2ccccc2)nc1NCc1ccco1	Sfp inh inconclusive, JMJD2A Tudor inh 79.4µM
COc1cc(-c2cc(=O)c3c(O)c(OC)c(OC)c(O)c3o2)ccc1O	BAZ2B block inconclusive, Sfp inh 5µM
Cc1cc(=O)n(CC(C)O)c(O)c1C#N (centres undefined)	G9a inh 10µM
S=c1[nH]nc(Cc2n[nH]c(=S)n2-c2ccccc2)n1-c1ccccc1	G9a inh 10µM, Sfp inh inconclusive, JMJD2A Tudor inh 8.9µM
Cc1ccc2nc3c(cc(C#N)c(=O)n3-c3nnc(SCc4ccccc4Cl)s3)c(=O)n2c1	none (no result: Sfp inh)
COC(=O)C(C)N1C(=O)S/C(=C/c2cc(C)n(-c3ccccn3)c2C)C1=O (centres undefined)	BAZ2B block inconclusive, G9a inh inconclusive
CC1=NOC(=O)/C1=C\c1ccc(-c2cc(Cl)ccc2Cl)o1	BAZ2B block inconclusive, G9a inh inconclusive, Sfp inh 17.8µM, HP1b binding inh inconclusive, JMJD2A Tudor inh inconclusive
